Sfp PPTase inh – Sfp phosphopantetheinyl transferase inhibition | Potency, µM, for inactives: largest response in the series, negative = inhibition, hits mostly inhibitors | Biochemical Sfp PPTase activity, qHTS | 310,000 tested, 3.5% active | AID 1490;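 also: the enzyme is Sfp with the accession as filed and its product quenches rhodamine fluorescence; potency is read from the fitted curve at half-maximal effect; 0% = enzyme reaction without inhibitor and -100% = no enzyme wells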
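Fluorescence-quenching assay: 15 nM Sfp-PPTase preincubated 15 min at room temperature with compound, then 5 uM rhodamine-CoA and 12.5 uM BHQ-2-labelled YbbR peptide added. Fluorescence (ex 525/em 598 nm) read at start and after 30 min; difference gives rate.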
G9a block – G9a (human) methyltransferase inhibition; G9a H3K9 monomethylation, AlphaScreen, 2 h; 350,000 tested, 8.8% active; Potency, µM (highest dose often 102 µM), for inactives: at the top dose activity, negative = inhibition, hits mostly inhibitors; AID 504332; also: potency is read from the fitted curve at half-maximal effect; nearly all actives have a fitted effect of over 75% in size
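Quantitative HTS format: methyltransferase activity on a biotin-tagged H3K9 peptide is measured by AlphaScreen, using a rabbit anti-monomethyl-H3K9 antibody with streptavidin donor and anti-IgG acceptor beads. Final levels are 20 nM enzyme, 500 nM peptide, 20 uM SAM; 2 h RT.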
Mm-Cpn inhibitor – inhibitors of Methanococcus maripaludis chaperonin TRiC (MmCpn); purified Mm-Cpn ATPase, ADP Transcreener TR-FRET; Potency, µM (doses to about 76.9 µM), inactives show at the top dose activity, negative = inhibition, actives largely listed as inhibitors; 330,000 tested, 0.031% active; also: potency is read from the fitted curve at half-maximal effect; nearly all actives have a fitted effect of over 80% in size
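TR-FRET (320 nm excitation; 590 and 665 nm emission) reports ADP made from 10 uM ATP by 25 nM enzyme; compounds were preincubated 10 min, reaction run 30 min, both at 37°C.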
VDR inhibitor – inhibitors of human vitamin D receptor | P11473 | VDR-SRC2-3 peptide fluorescence polarization, 2 h | Potency, µM, for the others: max response, negative = inhibition, actives largely listed as inhibitors | 400,000 tested, 0.93% active | AID 504847; also: potency is read from the fitted curve at half-maximal effect
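Two reagent solutions held at 4 deg C in the dark were dispensed, compounds pinned at 23 nl, and the mixture incubated 2 h at room temperature. Read-out: fluorescence polarization of VDR–SRC2-3 peptide binding.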
CCT modulator – changes cytosolic chaperonin activity; purified chaperonin ATPase assay, HTRF ADP detection, 30 min; activity change, % (test concentration not listed), hits read low; 360,000 tested, 0.3% active; in the data active = activity change below about -30%
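Nucleotide hydrolysis assay: TRiC at 20–40 nM final (set by batch activity) with 10 uM ATP, 30 min at 37 °C, in presence of 76 uM compound. Detection by competitive ADP HTRF, 30 min ambient.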
PLK1 PBD inh – inhibitors of human PLK1 polo-box domain binding; P53350; Plk1 PBD binding of FITC phosphopeptide, fluorescence polarization; Potency, µM, for inactives: max response, negative = inhibition, actives largely listed as inhibitors; 360,000 tested, 2.8% active; AID 720504; also: potency is read from the fitted curve at half-maximal effect; series mostly up to about 57 µM; nearly all actives have a fitted effect of over 65% in size
Target sequence (P53350 whole entry, looked up, the tested form may be a part): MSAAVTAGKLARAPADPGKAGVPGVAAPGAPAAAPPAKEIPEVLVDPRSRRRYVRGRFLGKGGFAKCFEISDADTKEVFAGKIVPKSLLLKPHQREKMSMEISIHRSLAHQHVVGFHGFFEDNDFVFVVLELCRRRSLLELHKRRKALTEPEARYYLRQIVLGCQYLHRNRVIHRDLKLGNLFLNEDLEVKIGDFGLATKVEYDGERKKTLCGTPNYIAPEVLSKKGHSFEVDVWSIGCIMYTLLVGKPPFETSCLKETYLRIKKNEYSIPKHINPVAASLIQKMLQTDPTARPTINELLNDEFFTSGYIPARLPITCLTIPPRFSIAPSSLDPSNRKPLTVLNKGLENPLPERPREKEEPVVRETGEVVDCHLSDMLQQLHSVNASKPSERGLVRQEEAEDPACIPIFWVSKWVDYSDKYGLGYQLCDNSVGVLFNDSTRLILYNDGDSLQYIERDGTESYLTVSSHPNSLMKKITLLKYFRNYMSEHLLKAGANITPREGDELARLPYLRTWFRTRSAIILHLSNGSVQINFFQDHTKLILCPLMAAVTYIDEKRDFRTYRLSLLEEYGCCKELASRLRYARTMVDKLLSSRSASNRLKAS
Starred values were filed as active, the others as inactive; ! = repeats disagree; [ ] = another dose, or the depositor's remark. Hits are enriched below; roughly 10% of the tested compounds scored in any of these assays. Unless noted, calls follow the shape of the dose curve; as a rule, active = well fitted curve in the direction sought with a large enough effect; inconclusive = small, poorly fitted or top-dose-only effect, or another doubt; inactive = no such curve, though single readings can be large; an effect the other way counts as inactive or inconclusive. Unless noted, % is scaled to controls: 0 for no effect and ±100 for the full control effect.

What do the screens show for `COc1cc(Cl)c(C)cc1NC(=O)c1cnn(-c2ccc(F)cc2F)c1C1CCN(C(=O)OC(C)(C)C)CC1`?
G9a block: inconclusive; VDR inhibitor: 11%

What do the screens show for `c1ccc2cc(OCCOCCOc3ccc4ccccc4c3)ccc2c1`?
Sfp PPTase inh: 9%; G9a block: 13%; Mm-Cpn inhibitor: 0%; VDR inhibitor: 10%; CCT modulator: 0; PLK1 PBD inh: 1%

How did CC1C/C(=C/c2cccn2C)C(=O)/C(=C/c2cccn2C)C1 (stereo not drawn) do in these assays?
Sfp PPTase inh: inconclusive; G9a block: inconclusive; Mm-Cpn inhibitor: -2%; VDR inhibitor: -9%; CCT modulator: 0; PLK1 PBD inh: 14%

How did CC(=O)Oc1ccc2c(=O)c(Oc3ccccc3)coc2c1OC(C)=O do in these assays?
Sfp PPTase inh: inconclusive; G9a block: 8.9µM*; Mm-Cpn inhibitor: 1%; VDR inhibitor: -4%; CCT modulator: -2; PLK1 PBD inh: inconclusive

What do the screens show for `O=C(Nc1nc(-c2ccc(Cl)cc2)cs1)c1cccnc1`?
Sfp PPTase inh: -7%; G9a block: 40µM*; Mm-Cpn inhibitor: -3%; VDR inhibitor: -19%; CCT modulator: -2; PLK1 PBD inh: 12µM*

Results for CC(C)c1ccc(NC(=O)c2cccc3c2C(=O)N(C2CCCCC2)C3)cc1 ?
G9a block: 10%[59 µM]; VDR inhibitor: -7%

How did Cc1cc(O)c(C=O)c2c1C(=O)Oc1c(COC(=O)/C=C/C(=O)O)c(O)c(C(=O)O)c(C)c1O2 do in these assays?
Sfp PPTase inh: -52%; G9a block: inconclusive; VDR inhibitor: 6.3µM*

Results for CC(C)CNC(=S)Nc1ccc(S(N)(=O)=O)cc1 ?
Sfp PPTase inh: -15%; G9a block: 40µM*; Mm-Cpn inhibitor: -1%; VDR inhibitor: -14%; CCT modulator: -2; PLK1 PBD inh: inconclusive

What do the screens show for `Cc1ccc(S(=O)(=O)c2nnn3c2nc(NC2CCCCC2)c2sccc23)cc1C`?
G9a block: 14%[59 µM]; VDR inhibitor: -7%

Results for COc1ccccc1NS(=O)(=O)c1cc(NC(=O)c2ccccc2C)ccc1N1CCOCC1 ?
VDR inhibitor: -18%; CCT modulator: -4; PLK1 PBD inh: -2%

Results for COc1cccc(-c2cc(C(=O)Nc3nc4ccccc4s3)c3ccccc3n2)c1 ?
Sfp PPTase inh: 40µM*; G9a block: 7%[2.33 µM]; Mm-Cpn inhibitor: inconclusive; VDR inhibitor: 14%; CCT modulator: 3; PLK1 PBD inh: inconclusive

What do the screens show for `O=C(COC(=O)c1ccc(C(F)(F)F)cc1)Nc1cccc(S(=O)(=O)N2CCCCC2)c1`?
G9a block: 10µM*; Mm-Cpn inhibitor: 2%; VDR inhibitor: 5%; CCT modulator: 1; PLK1 PBD inh: -13%

Results for CCCc1nc2nc(C)c(NS(=O)(=O)c3ccc([N+](=O)[O-])cc3)c(=O)n2[nH]1 ?
Sfp PPTase inh: -8%; G9a block: 79µM*; Mm-Cpn inhibitor: 1%; VDR inhibitor: 12%; CCT modulator: 2; PLK1 PBD inh: -5%

Results for CC(C)(C)N1C(=O)c2ccccc2NC(=O)N1Cc1ccccc1 ?
Sfp PPTase inh: 12%; G9a block: -24%[59 µM]; Mm-Cpn inhibitor: -5%; VDR inhibitor: -5%; CCT modulator: 0; PLK1 PBD inh: -1%

Results for CSc1nsc(/C=C/Nc2ccc(C)c(C)c2)c1C#N ?
Sfp PPTase inh: 2%; G9a block: 40µM*; Mm-Cpn inhibitor: -9%; VDR inhibitor: 8%; CCT modulator: 0; PLK1 PBD inh: 3%

What do the screens show for `Clc1cccc(Cl)c1CNCCCSc1ncccn1`?
Sfp PPTase inh: -8%; Mm-Cpn inhibitor: 1%; VDR inhibitor: -18%; CCT modulator: -1; PLK1 PBD inh: -9%

What do the screens show for `COc1ccc(NC(=O)CCCn2c(=O)c3cccn3c3ccccc32)c(OC)c1`?
G9a block: -1%[59 µM]; VDR inhibitor: 2%

What do the screens show for `CC(C)(C)n1nnnc1C(c1ccncc1)N(Cc1ccccc1)Cc1ccco1` (stereo not drawn)?
Sfp PPTase inh: 50µM*; G9a block: -3%[12.7 µM]; Mm-Cpn inhibitor: inconclusive; VDR inhibitor: -20%; CCT modulator: 1; PLK1 PBD inh: -8%

Results for Cc1ccc2sc(N(CCCN(C)C)C(=O)c3ccc(Br)s3)nc2c1C ?
Sfp PPTase inh: -28%; G9a block: 35µM*; Mm-Cpn inhibitor: -4%; VDR inhibitor: 22%; CCT modulator: 1; PLK1 PBD inh: 2%

How did CC(C)(C)c1ccc(-c2nc(C#N)c(NCCCn3ccnc3)o2)cc1 do in these assays?
Sfp PPTase inh: -25%; Mm-Cpn inhibitor: -2%; VDR inhibitor: -11%; CCT modulator: -1; PLK1 PBD inh: -2%

How did COc1ccc2ccccc2c1C1CC(=O)N2CN(Cc3ccco3)CSC2=C1C#N (stereo not drawn) do in these assays?
Sfp PPTase inh: 5.6µM*; G9a block: 0.56µM*; Mm-Cpn inhibitor: -1%; VDR inhibitor: inconclusive; CCT modulator: -2; PLK1 PBD inh: 19µM*

What do the screens show for `O=C(Cc1ccccc1)NS(=O)(=O)c1ccccc1`?
CCT modulator: 0; PLK1 PBD inh: -10%

How did Cc1oc2c(c1C(=O)Nc1ccc(Cl)cc1F)C1=NCCN1C=N2 do in these assays?
G9a block: 2%[59 µM]; VDR inhibitor: 11%

Results for CC(=O)c1c(C)oc2c(Br)cc(NS(=O)(=O)c3ccc(Br)cc3)cc12 ?
G9a block: inconclusive; VDR inhibitor: 6%

Results for CCC1(c2ccc(F)cc2)NC(=O)N(CC(=O)c2cc(C)n(C3CC3)c2C)C1=O (stereo not drawn) ?
G9a block: 50µM*; Mm-Cpn inhibitor: -3%; VDR inhibitor: -20%; CCT modulator: -4; PLK1 PBD inh: -1%

How did COc1ccc(/C=C2/SC(=O)N(CC(O)Cn3c4ccccc4c4ccccc43)C2=O)cc1 (stereo not drawn) do in these assays?
Sfp PPTase inh: 10%; G9a block: 25%[59 µM]; Mm-Cpn inhibitor: -2%; VDR inhibitor: inconclusive; CCT modulator: 0; PLK1 PBD inh: 30µM*

What do the screens show for `O=C1OC2C[C@H]1[C@@H]1C(=O)N(Cc3ccccc3)CCC1C2I` (stereo partly drawn)?
Sfp PPTase inh: 11%; G9a block: -22%[59 µM]; VDR inhibitor: 7%

What do the screens show for `CCCCCC(=O)Nc1ccc(-c2csc(C)n2)cc1`?
Sfp PPTase inh: -55%; G9a block: 7%[59 µM]; Mm-Cpn inhibitor: -1%; VDR inhibitor: -5%; CCT modulator: 1; PLK1 PBD inh: -4%

What do the screens show for `Cc1ccc2oc(C(=O)Nc3ccc(S(=O)(=O)Nc4ncccn4)cc3)cc(=O)c2c1`?
G9a block: -1%[59 µM]; VDR inhibitor: 12%

Results for O=C(CN1CCN(c2ncccn2)CC1)N1CCCC1 ?
Sfp PPTase inh: inconclusive; G9a block: 16µM*; Mm-Cpn inhibitor: -3%; VDR inhibitor: -11%; CCT modulator: -2; PLK1 PBD inh: 3%

What do the screens show for `CC(C)c1ccc(Nc2nc(Cl)nc(Cl)n2)cc1`?
Sfp PPTase inh: -5%; G9a block: 40µM*; Mm-Cpn inhibitor: -2%; VDR inhibitor: -11%; CCT modulator: -2; PLK1 PBD inh: -9%

Screens (PubChem)
